# Values without a mark were called inactive. Records with an inconclusive call do not appear. Where a call stands in place of a potency, no number is given. Calls of active or inactive are those of the source. Unless noted, the call rests on the fitted dose curve; in most records, active means well fitted curve in the direction sought with a large enough effect in the repeat runs; inconclusive means weak or mixed curves; inactive means no such curve, though single readings can be large; an effect the other way counts as inactive or inconclusive.
# Assays:
# [1] = qHTS RealTime-Glo MT Cell Viability Assay in HEK293 cells - 24 hour (AID 1224886); further: nearly all actives have a fitted effect of over 50% in size; further: potency means the concentration at half of the fitted maximal effect
# How it was run: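 HEK293 cells were seeded at 600 cells/well together with NanoLuc luciferase and cell-permeant prosubstrate, preincubated 5 h at 37 C/5% CO2, then given compound in DMSO by pintool. Luminescence from viable-cell prosubstrate reduction was read repeatedly over 40 h.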
# [2] = qHTS RealTime-Glo MT Cell Viability Assay in HEK293 cells - 8 hour (AID 1224887); further: nearly all actives have a fitted effect of over 50% in size; further: potency means the concentration at half of the fitted maximal effect
# How it was run: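 Real-time viability in HEK293: signal arises when living cells convert a prosubstrate for NanoLuc in the medium, so luminescence tracks viable cell number. Compound (23 nL, DMSO) added 5 h post-seeding; kinetic reads at 0–40 h, 37 C.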
# [3] = qHTS RealTime-Glo MT Cell Viability Assay in HepG2 cells - 0 hour (AID 1224889); further: nearly all actives have a fitted effect of over 50% in size
# How it was run: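 HepG2 cells were seeded at 600 cells/well together with NanoLuc luciferase and a cell-permeant prosubstrate, preincubated 5 h at 37 C/5% CO2, then pin-dosed with compounds in DMSO. Nonlytic luminescence from viable cells was read at each time point.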
# [4] = A CellTox Green Cytotoxicity Assay to monitor cytotoxicity in HepG2 cells - 8 hour (AID 1224890); further: nearly all actives have a fitted effect of over 45% in size
# How it was run: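 Cells and non-lytic dye reagent are dispensed together (600 HepG2 cells/well) and incubated 5 h before DMSO compound transfer. Kinetic fluorescence is then recorded in the same wells during 40 h at 37 C.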
# [5] = qHTS assay to identify small molecule antagonists of the estrogen receptor alpha (ER-alpha) signaling pathway using the BG1 cell line in the presence of 0.1 nM 17-beta-estradiol - cell viability counter screen (AID 1259241); further: nearly all actives have a fitted effect of over 40% in size
# How it was run: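 Measures cytotoxicity alongside the ER-alpha antagonist readout: VM7Luc4E2 cells, charcoal-stripped serum, 0.1 nM 17beta-estradiol final, 22 hr compound incubation at 37C, CellTiter-Fluor fluorescence.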
# [6] = qHTS assay to identify small molecule antagonists of the androgen receptor (AR) signaling pathway using the MDA cell line in the presence of 0.5 nM R1881 - cell viability counter screen (AID 1259242); further: nearly all actives have a fitted effect of over 45% in size
# How it was run: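 Steps: plate MDA-kb2 cells, rest 5 hr at 37C without CO2; pin in compounds in DMSO; add R1881 to 0.5 nM final; incubate 16 hr; add CellTiter-Fluor, 30 min; read fluorescence.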
# [7] = qHTS assay to identify small molecule phospholipidosis (PLD) inducers (AID 1259344; active means well fitted curve in the direction sought with a large enough effect; an effect the other way counts as inactive or inconclusive)
# How it was run: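 Read-out is LipidTOX Red fluorescence (ex 595/em 615) imaged in HepG2 cells after 24 h compound exposure at 37 C, with Hoechst nuclear counterstain (ex 352/em 461) allowing per-cell normalisation.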
# [8] = qHTS assay to identify small molecule HDAC inhibitors (AID 1259364);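 further: wild-type HCT-116 cells with endogenous class I/II HDAC activity; top concentration of the series differs between compounds; nearly all actives have a fitted effect of over 45% in size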
# How it was run: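 Cells (HCT-116, wild type) are seeded at 1,500 per well, incubated overnight, treated with compound in DMSO for 2 hr, then developed with HDAC-Glo I/II reagent for 30 min at room temperature.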
# [9] = qHTS assay to identify small molecule HDAC inhibitors - cell viability counter screen (AID 1259365); further: series mostly up to about 92 µM; nearly all actives have a fitted effect of over 50% in size
# How it was run: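 Following a 2hr exposure of overnight-plated wild-type HCT-116 cells to DMSO-delivered compounds, CellTiter-Glo was added and luminescence recorded after 30min at room temperature.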
# [10] = qHTS assay to identify small molecule agonists of the sonic hedgehog signaling (Shh) pathway - cell viability counter screen (AID 1259366); further: nearly all actives have a fitted effect of over 50% in size
# How it was run: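 After a 4hr attachment at 37C, NIH/3T3 cells bearing an integrated Gli1-driven luciferase reporter were dosed with compounds. Treatment lasted 24hr, with the final hour including CellTiter-Fluor for a fluorescence viability measurement.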
# [11] = qHTS assay to identify small molecule antagonists of the sonic hedgehog signaling (Shh) pathway - cell viability counter screen (AID 1259367); further: nearly all actives have a fitted effect of over 55% in size
# How it was run: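 Fluorescence read-out (CellTiter-Fluor, 1 hr at 37C) taken after 23 hr compound treatment of 3T3 Gli1-Luc cells stimulated with conditioned medium. Cells were seeded at 2,000 per well and pre-incubated 4 hr.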
# [12] = qHTS assay to identify small molecule antagonists of the sonic hedgehog signaling (Shh) pathway (AID 1259369; calls by dose curve; further: nearly all actives have a fitted effect of over 45% in size; further: potency means the concentration at half of the fitted maximal effect)
# How it was run: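 Cells are plated and held 4hr at 37 C, compounds (DMSO) are pinned in, conditioned medium is added to stimulate the pathway, and after 24hr luciferase reagent is added for 30min before luminescence is read.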
# [13] = target: Estrogen receptor beta (Homo sapiens) (UniProt Q92731); experiment: qHTS assay to identify small molecule antagonists of the estrogen receptor beta (ER-beta) signaling pathway (AID 1259378; active means well fitted inhibition curve with a large enough effect in the signal ratio in the repeat runs, not every such curve was filed as active; the % refers to the signal ratio)
# Chain of Estrogen receptor beta (Homo sapiens) (Q92731 whole entry, looked up): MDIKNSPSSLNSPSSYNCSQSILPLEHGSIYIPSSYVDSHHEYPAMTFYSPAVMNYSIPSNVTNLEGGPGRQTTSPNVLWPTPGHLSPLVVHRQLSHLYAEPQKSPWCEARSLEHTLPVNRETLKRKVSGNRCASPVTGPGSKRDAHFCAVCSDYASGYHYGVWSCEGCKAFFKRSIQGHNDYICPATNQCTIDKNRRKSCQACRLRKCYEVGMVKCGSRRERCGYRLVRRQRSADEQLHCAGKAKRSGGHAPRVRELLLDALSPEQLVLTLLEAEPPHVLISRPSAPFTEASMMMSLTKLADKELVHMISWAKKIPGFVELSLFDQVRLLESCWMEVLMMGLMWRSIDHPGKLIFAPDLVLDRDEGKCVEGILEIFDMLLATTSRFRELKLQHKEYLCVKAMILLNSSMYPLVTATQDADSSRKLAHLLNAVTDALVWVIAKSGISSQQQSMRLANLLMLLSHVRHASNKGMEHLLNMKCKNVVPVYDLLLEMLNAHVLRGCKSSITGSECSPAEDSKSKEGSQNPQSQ
# How it was run: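 ER-beta-UAS-bla HEK293T cells in 2% charcoal-stripped FBS medium treated with compound plus 1nM final 17-beta-estradiol for 16 hr at 37C. Beta-lactamase reporter read by FRET substrate fluorescence after 2 hours at room temperature.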
# [14] = qHTS assay to identify small molecule agonists of the androgen receptor (AR) signaling pathway in the presence of an antagonist - cell viability counter screen (AID 1259379);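 further: MDA-kb2 human breast cancer cells carrying an MMTV luciferase reporter; series mostly up to about 92 µM; nearly all actives have a fitted effect of over 25% in size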
# How it was run: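 Cytotoxicity is assessed by CellTiter-Fluor in MDA-kb2 cells carrying an MMTV-driven luciferase reporter. Cells receive 3.0uM nilutamide plus compounds at 15 concentrations and incubate 16 hr at 37C without CO2 before fluorescence reading.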
# [15] = qHTS assay to identify small molecule agonists of the estrogen receptor beta (ER-beta) signaling pathway - cell viability counter screen (AID 1259380); further: nearly all actives have a fitted effect of over 30% in size
# How it was run: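 Cytotoxicity is measured in parallel with the reporter screen: after 16 hr compound exposure at 37C and a 2 hr LiveBLAzer step, CellTiter-Glo is added to the same ER-beta-UAS-bla HEK293T wells and luminescence read after 30 min.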
# [16] = qHTS assay to identify small molecule agonists of the sonic hedgehog signaling (Shh) pathway (AID 1259368; calls by dose curve;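 further: NIH/3T3-derived 3T3Gli1-Luc cells carrying a stable Gli1-driven firefly luciferase reporter; series mostly up to about 92 µM; nearly all actives have a fitted effect of over 15% in size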)
# How it was run: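 Cells of a mouse NIH/3T3 clone stably expressing luciferase under the Gli1 transcriptional response element are exposed to test chemicals for 24 hr at 37 C. Pathway activation is detected as a rise in luminescence.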
# [17] = target: Estrogen receptor beta (Homo sapiens) (UniProt Q92731); experiment: qHTS assay to identify small molecule agonists of the estrogen receptor beta (ER-beta) signaling pathway (AID 1259377; active means well fitted activation curve with a large enough effect in the signal ratio in the repeat runs, not every such curve was filed as active; the % refers to the signal ratio)
# How it was run: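 In HEK293T cells bearing a UAS-beta-lactamase reporter under ER-beta control, DMSO-delivered compounds were incubated for 16 hr at 37C. Activity was detected as fluorescence 2 hours after LiveBLAzer B/G FRET substrate addition.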
# [18] = A CellTox Green Cytotoxicity Assay to monitor cytotoxicity in HEK293 cells - 16 hour (AID 1224888); further: nearly all actives have a fitted effect of over 35% in size
# How it was run: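 Cells (HEK293, 600/well) and dye reagent are dispensed together. After 5 h at 37 C, 23 nL compound is pinned in. Plates stay at 37 C for 40 h with fluorescence read at 0h, 8h, 16h, 24h, 32h and 40h.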
# [19] = target: Estrogen receptor (Homo sapiens) (UniProt P03372); experiment: qHTS assay to identify small molecule antagonists of the estrogen receptor alpha (ER-alpha) signaling pathway using the BG1 cell line in the presence of 0.1 nM 17-beta-estradiol (AID 1259244); further: nearly all actives have a fitted effect of over 50% in size
# Chain of Estrogen receptor (Homo sapiens) (P03372 whole entry, looked up): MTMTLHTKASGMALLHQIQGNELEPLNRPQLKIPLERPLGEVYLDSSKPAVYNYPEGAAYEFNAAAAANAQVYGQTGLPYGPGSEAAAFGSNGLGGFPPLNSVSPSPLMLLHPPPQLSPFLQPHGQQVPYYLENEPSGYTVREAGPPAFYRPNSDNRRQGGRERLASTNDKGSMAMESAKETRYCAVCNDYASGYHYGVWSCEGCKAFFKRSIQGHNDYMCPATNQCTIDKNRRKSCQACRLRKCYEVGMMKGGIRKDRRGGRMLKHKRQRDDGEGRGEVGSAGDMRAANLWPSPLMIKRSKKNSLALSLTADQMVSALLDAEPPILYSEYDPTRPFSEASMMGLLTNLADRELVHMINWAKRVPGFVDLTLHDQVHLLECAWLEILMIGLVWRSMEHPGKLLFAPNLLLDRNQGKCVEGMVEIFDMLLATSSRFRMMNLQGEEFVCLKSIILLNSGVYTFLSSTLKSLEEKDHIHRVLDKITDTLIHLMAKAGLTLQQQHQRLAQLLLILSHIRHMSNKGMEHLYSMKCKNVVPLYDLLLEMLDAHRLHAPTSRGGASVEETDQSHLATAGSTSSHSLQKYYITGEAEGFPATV
# How it was run: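 Antagonist mode: compounds in DMSO are pinned onto VM7Luc4E2 reporter cells, 0.1 nM final 17beta-estradiol is added, and after 22 h at 37C luciferase luminescence is measured with ONE-Glo.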
# [20] = target: Androgen receptor (Homo sapiens) (UniProt P10275); experiment: qHTS assay to identify small molecule antagonists of the androgen receptor (AR) signaling pathway using the MDA cell line in the presence of 0.5 nM R1881 (AID 1259243); further: nearly all actives have a fitted effect of over 50% in size
# Chain of Androgen receptor (Homo sapiens) (P10275 whole entry, looked up): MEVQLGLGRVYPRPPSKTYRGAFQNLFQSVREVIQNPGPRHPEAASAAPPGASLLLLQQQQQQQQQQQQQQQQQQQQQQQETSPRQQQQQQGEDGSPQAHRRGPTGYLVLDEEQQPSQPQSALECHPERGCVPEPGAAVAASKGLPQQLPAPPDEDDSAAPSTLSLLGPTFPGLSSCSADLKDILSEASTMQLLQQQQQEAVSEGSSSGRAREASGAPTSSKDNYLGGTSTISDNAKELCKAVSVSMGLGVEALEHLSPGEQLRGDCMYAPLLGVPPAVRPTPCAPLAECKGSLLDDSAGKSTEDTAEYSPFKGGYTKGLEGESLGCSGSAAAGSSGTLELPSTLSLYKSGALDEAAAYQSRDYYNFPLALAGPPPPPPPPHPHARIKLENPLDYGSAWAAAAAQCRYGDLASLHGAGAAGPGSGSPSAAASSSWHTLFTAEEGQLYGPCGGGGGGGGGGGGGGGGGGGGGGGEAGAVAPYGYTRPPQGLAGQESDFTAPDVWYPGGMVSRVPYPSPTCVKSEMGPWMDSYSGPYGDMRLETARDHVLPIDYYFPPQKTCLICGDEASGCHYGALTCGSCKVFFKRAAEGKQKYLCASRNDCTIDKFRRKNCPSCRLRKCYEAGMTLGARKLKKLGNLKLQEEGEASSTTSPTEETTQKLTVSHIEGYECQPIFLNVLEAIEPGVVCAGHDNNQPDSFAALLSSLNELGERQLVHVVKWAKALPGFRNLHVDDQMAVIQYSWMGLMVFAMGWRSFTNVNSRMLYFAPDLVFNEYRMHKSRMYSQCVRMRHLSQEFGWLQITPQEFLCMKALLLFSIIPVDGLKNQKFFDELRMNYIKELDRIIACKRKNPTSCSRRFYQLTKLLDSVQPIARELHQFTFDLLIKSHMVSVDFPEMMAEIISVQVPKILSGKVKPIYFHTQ
# How it was run: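 Stably transfected MDA-kb2 cells express luciferase from an MMTV promoter bearing both AR and GR response elements. Compounds plus 0.5 nM R1881 (final) were incubated 16 hr at 37C without CO2, then luminescence measured.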
Compound,Potency [1],Potency [2],Potency [3],Potency [4],Potency [5],Potency [6],outcome [7],Potency [8],outcome [9],Potency [10],Potency [11],Potency [12],outcome [13],Potency [14],outcome [15],outcome [16],Potency [17],Potency [18],Potency [19],outcome [20]
C[C@H]1O[C@H](O[C@H]2[C@H](O)[C@@H](O)[C@@H](O[C@H]3[C@H](O)[C@@H](O)[C@H](O)O[C@@H]3CO)O[C@@H]2CO)[C@H](O)[C@@H](O)[C@@H]1N[C@H]1C=C(CO)[C@@H](O)[C@H](O)[C@H]1O,inactive,inactive,inactive,inactive,inactive,inactive,inactive,inactive,inactive,inactive,inactive,inactive,inactive,inactive,inactive,–,–,–,–,–
C1CCN2C[C@@H]3C[C@@H](CN4CCCC[C@@H]34)[C@H]2C1,inactive,inactive,inactive,inactive,inactive,inactive,inactive,inactive,inactive,inactive,inactive,inactive,inactive,inactive,–,inactive,inactive,–,–,–
Oc1ccccc1Cc1ccccc1O,–,–,inactive,–,–,inactive,–,inactive,inactive,inactive,inactive,30.6 µM (active),–,inactive,–,inactive,–,inactive,inactive,–
CN(C1CCCCC1)S(=O)(=O)c1ccccc1N,–,inactive,inactive,inactive,–,inactive,–,inactive,inactive,inactive,inactive,–,–,inactive,–,inactive,inactive,inactive,–,–
O=C1c2ccccc2-c2ccccc21,inactive,inactive,inactive,inactive,inactive,inactive,–,inactive,inactive,inactive,inactive,inactive,inactive,inactive,inactive,inactive,inactive,–,–,–
CCC(O)C(C)(C)C (centres undefined),inactive,inactive,inactive,inactive,–,inactive,–,inactive,inactive,–,inactive,inactive,–,inactive,inactive,inactive,–,–,inactive,–
CC(=O)OC(C(=O)c1ccccc1)c1ccccc1 (centres undefined),–,–,inactive,inactive,inactive,inactive,–,inactive,inactive,inactive,inactive,inactive,inactive,inactive,inactive,inactive,inactive,inactive,inactive,inactive
O=C1NC2NC(=O)NC2N1 (centres undefined),inactive,inactive,inactive,inactive,inactive,inactive,–,inactive,inactive,inactive,inactive,–,–,inactive,inactive,inactive,inactive,–,–,–
CC1CCC(C(C)(C)S)C(=O)C1 (centres undefined),3.89 µM (active),19.5 µM (active),inactive,inactive,inactive,inactive,–,inactive,inactive,inactive,inactive,–,inactive,inactive,inactive,–,inactive,–,inactive,–

# Source: PubChem BioAssay (Tox21)
